CYP2C19 act – activators of human cytochrome P450 2C19; P33261; recombinant CYP2C19, luciferin-H EGE luminescence; stronger effect = higher value; 0 = fully inhibited enzyme, 1 = untreated enzyme; activation factor at 5 µM; 96,000 tested, under 10 active; AID 1025;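 active = activation factor of at least 2 at 5 µM in the primary screen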;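 note: 0 = wells with 2.5 mM tranylcypromine and 1 = vehicle-only wells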
CYP2C9 inh – blocks human cytochrome P450 2C9. AID 777. 96,000 compounds, 20% hits. inhibition, % at 5 µM. P11712. CYP2C9 Supersomes, luciferin-H conversion, luminescence;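 active = blocking of liver enzyme CYP2C9 beyond about 50% at 5 µM, limit read from the data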
Target sequence (P11712 whole entry, looked up): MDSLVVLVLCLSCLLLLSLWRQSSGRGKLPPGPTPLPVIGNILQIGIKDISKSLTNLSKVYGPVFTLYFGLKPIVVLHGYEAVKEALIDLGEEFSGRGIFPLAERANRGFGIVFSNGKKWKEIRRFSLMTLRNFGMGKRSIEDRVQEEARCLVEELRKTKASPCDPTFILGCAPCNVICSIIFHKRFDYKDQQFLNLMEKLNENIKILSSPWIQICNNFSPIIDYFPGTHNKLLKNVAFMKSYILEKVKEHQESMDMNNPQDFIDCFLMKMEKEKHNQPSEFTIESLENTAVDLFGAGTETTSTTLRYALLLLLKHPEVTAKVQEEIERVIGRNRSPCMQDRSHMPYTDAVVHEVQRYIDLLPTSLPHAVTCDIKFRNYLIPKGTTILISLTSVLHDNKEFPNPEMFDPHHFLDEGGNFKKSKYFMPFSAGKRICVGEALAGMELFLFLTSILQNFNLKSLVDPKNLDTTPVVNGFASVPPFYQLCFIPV
Cav3 T inh – inhibitors of human Cav3.2 T-type calcium channel; Cav3.2-expressing cells, Fluo-4 calcium fluorescence FDSS; stronger effect = lower value; B-score at 10 µM; AID 449739; 100,000 compounds, 4% hits;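 active = single-dose well whose peak fluorescence ratio is a statistical outlier from its plate by either plate-standardised score or position-corrected B-score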
PTK2B oligo ant – blocks oligomerization of human Pyk2 in cells; Q14289; Q293 cells, Pyk2 FERM NanoBiT luminescence; stronger effect = lower value; z-score (the deposit names both 25 µM and 10 µM); 99,000 compounds, 0.83% hits; AID 1347419;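 active = Z-score of -3 or lower, scaled per plate to the spread of control and sample wells; inactive = z-score above -3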;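 note: negative z-score means lost luminescence so less FERM oligomerization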
CYP2C9 act – CYP2C9 (human) activation. P11712. recombinant CYP2C9, luciferin-H conversion, luminescence; stronger effect = higher value; factor 1 = untreated enzyme, 0 = blocked. activation factor at 5 µM. 96,000 compounds, 1.4% hits. AID 1024;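 active = activation factor of 2 or more for CYP2C9 at a 5 µM dose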;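 note: 0 = sulfaphenazole-blocked wells and 1 = vehicle-only wells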
CYP2C19 inhib – inhibitors of human CYP2C19. 96,000 compounds, 21% hits. AID 778. P33261. CYP2C19 Supersomes, luciferin-H EGE luminescence, 30 min. inhibition, % at 5 µM;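 active = CYP2C19 inhibition above a set limit at 5 µM in the primary screen, cut at about 50% in these data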;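 note: plate controls were negative control wells for no effect and 2.5 mM tranylcypromine positive control for full effect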
An asterisk follows results filed as active; . = not tested or not shown. Rows were chosen to be rich in hits. Some 27% of all compounds tested hit in one or more screens of this group.

SMILES	CYP2C19 act	CYP2C9 inh	Cav3 T inh	PTK2B oligo ant	CYP2C9 act	CYP2C19 inhib
CCOc1ccc2cc(S(=O)(=O)n3ccnc3C)ccc2c1	0.7	48	0.12	1.2	0.5	31
CCOc1ccc2nc(NC(=O)C3CCCN(S(=O)(=O)c4c(C)noc4C)C3)sc2c1 (stereo not drawn)	.	.	-0.32	.	.	.
O=c1c2cnn(-c3ccccc3)c2ncn1Cc1ccco1	0.7	50*	-0.07	0.07	0.5	27
COc1cc(C)c(C(C)C)cc1S(=O)(=O)N1CCOCC1	0.7	-99	-0.086	-1.3	2*	34
C=C(C)CN(CC)c1nc(N)c2c(N)nc3c(c2c1C#N)CC(=O)N3C12CC3CC(CC(C3)C1)C2	0.6	92*	-1.8	-1.2	0.1	42
Oc1cccc(C(=S)N2CCN(Cc3ccccc3)CC2)c1	0	68*	0.25	-0.7	0.3	100*
C=CCNC(=O)NS(=O)(=O)c1ccc(C)cc1	0.9	0	-1.1	0.07	1	6
CC(=O)Oc1ccc2ccccc2c1C(NC(=O)C(C)C)c1cccc([N+](=O)[O-])c1 (stereo not drawn)	0.8	46	-2.7	-2.9	0.5	23
CCCC(C)NC(=O)c1nc(-c2ccccc2)n(-c2ccccc2)n1 (stereo not drawn)	0.7	86*	-4.9*	-1.9	0.1	33
FC(F)(F)c1cc(C(F)(F)F)c2ccc(N3CCN(c4ncccn4)CC3)nc2n1	1	-3	0.037	0.35	1	0
O=C(c1ccc(Cl)cc1)c1oc2ccccc2c1CS(=O)(=O)c1ccccc1	0.6	42	-2.8	-1.5	0.6	40
CC(C)CC(=O)Nc1cccc(C(=O)Nc2ccccc2C(=O)O)c1	0.9	74*	1.1	-1.2	0.3	7
COc1ccccc1NC(=O)c1sc2ncn(Cc3ccc(C)cc3)c(=O)c2c1C	0.2	-42	0.73	1.6	1.4	84*
Clc1cc(Br)ccc1OCCOCCOc1cccc2cccnc12	0.3	-71	-1.6	-0.04	1.7	66*
C=CCn1c(-c2cccn(Cc3ccc(Cl)cc3)c2=O)n[nH]c1=S	0.7	28	0.15	0.97	0.7	28
Cc1cc(C)c2c(-n3cccc3)c(C(=O)NNS(=O)(=O)c3ccc(Br)cc3)sc2n1	.	.	-4.7*	-1.2	.	.
COc1ccc(-c2nc3c(c(=O)[nH]c(=O)n3Cc3ccccc3)n2C)cc1	1.1	1	0.42	-0.91	1	-9
CCC[C@@H]1CCCO[C@@](C(=O)NCCN2CCOCC2)(C(F)(F)F)C1	.	.	0.15	.	.	.
COc1cc(C(=O)Nc2cccc3ncccc23)cc(OC)c1OC	0.8	-8	0.0098	1.6	1.1	18
N#Cc1c(N)nc2c(c1-c1ccncc1)CCCCCC2	.	.	0.42	0.04	.	.
CC(=O)OCN(C#N)c1nc(N(C)C)nc(N(C)C)n1	0.7	-87	-0.2	-0.6	1.9	26
CCc1ccc(N2CC(C(=O)Nc3ccc(C)c(S(=O)(=O)N4CCOCC4)c3)CC2=O)cc1 (stereo not drawn)	0.1	100*	-3.6	-0.28	0	90*
O=C(CN1C(=O)CSC1=O)Nc1ccc(N2CCOCC2)cc1	1.2	-17	-0.025	0.38	1.2	-25
CCOc1cc(C#N)c(NC(=O)c2cccnc2Cl)cc1OCC	1.1	65*	-0.097	0.61	0.3	-7
COc1ccc2[nH]c(=O)c(COC(=O)c3cccs3)cc2c1	.	.	.	1.3	.	.
SMILES	CYP2C19 act	CYP2C9 inh	Cav3 T inh	PTK2B oligo ant	CYP2C9 act	CYP2C19 inhib
CC1CN(c2nc3c(c(=O)n(C)c(=O)n3C)n2Cc2c(F)cccc2Cl)CC(C)O1 (stereo not drawn)	0.9	59*	1.3	-0.27	0.4	14
CCc1cccc(C)c1NC(=O)C1=C(C(=O)O)CCCC1	0.9	-15	0.15	0.37	1.1	6
Cc1ccc(C(c2nnnn2CS(=O)(=O)c2ccc(C)cc2)N2CCN(c3ncccn3)CC2)cc1 (stereo not drawn)	.	.	-2.1	-2.4	.	.
O=C(NNS(=O)(=O)c1ccccc1)c1cnn(-c2ccccc2)c1-n1cccc1	0.8	47	1.4	-0.39	0.5	24
Cc1ccc(CSc2nnc(-c3cccs3)n2C)cc1	.	.	0.21	0.49	.	.
O=C1CCN2C=Nc3cccc4ccc1c2c34	0.9	13	-8.5*	0.43	0.9	6
COc1ccc(-c2noc(CN(C)S(=O)(=O)c3ccc(Cl)cc3)n2)cc1OC	0.6	13	0.32	-0.28	0.9	42
CC1(c2ccccc2)NC(=O)N(CC(=O)Nc2cccc(C#N)c2)C1=O (stereo not drawn)	0.7	73*	-0.41	0.69	0.3	34
COc1cc(S(=O)(=O)N2CCN=C2c2ccccc2)ccc1F	0.3	-10	.	-0.04	1.1	74*
CC(C)C(c1nnnn1C1CCCCC1)N1CCN(c2ncccn2)CC1 (stereo not drawn)	0.7	60*	0.91	0.55	0.4	27
COc1ccc([C@@H]2C[C@@H](c3ccccc3)Oc3c(C)ccc(C(C)C)c32)cc1	.	.	0.91	.	.	.
Cc1cc2cc(CNC(=O)c3ccc(S(=O)(=O)N4CCCCC4)cc3)ccc2[nH]1	0.7	79*	-3.6	.	0.2	34
COc1ccccc1CNC(=O)CCN1C(=O)COc2ccccc21	0.5	-65	0.55	1.6	1.7	50*
CC1Cc2cc(-c3csc(NC(=O)Cc4cccs4)n3)ccc2N1S(C)(=O)=O (stereo not drawn)	0.2	92*	.	-3.1*	0.1	77*
CN(C)CC(C)(C)NS(=O)(=O)c1ccc(Cl)cc1	0.4	-5	1.5	-0.01	1	56*
NC(=O)CC1NC(=O)c2ccccc21 (stereo not drawn)	1.1	0	1.1	2.1	1	-5
COc1ccc(NC(=O)CN2CCC(C)CC2)c([N+](=O)[O-])c1	0.4	54*	0.48	-0.99	0.5	65*
O=C(NCc1ccco1)C1Cc2ccccc2CN1S(=O)(=O)c1ccccc1F (stereo not drawn)	.	.	.	-0.26	.	.
COc1ccccc1N(C(=O)NCc1ccccc1)C1=NCC(C)S1 (stereo not drawn)	0.5	57*	-4.7*	.	0.4	47
COC(=O)c1cc2oc3ccccc3c2n1Cc1ccccn1	0.3	51*	-2.5	0.08	0.5	73*
Nc1c(Cl)cc(-c2csc(NC(CO)c3nc4ccccc4n3CCOCCO)n2)cc1Cl (stereo not drawn)	.	.	0.062	.	.	.
O=C(CSc1nnc(CNc2ccc(F)cc2)n1Cc1ccccc1)NCc1ccco1	0.5	53*	-3.6	-0.74	0.5	54*
O=C(NCc1cccs1)c1cc(C2CC2)on1	0.5	6	0.69	.	0.9	45
Cc1cccc(C)c1N(CC(=O)Nc1cccc(N(C)S(C)(=O)=O)c1)S(C)(=O)=O	0.6	58*	1.1	0.31	0.4	35

Bioassay records deposited in PubChem BioAssay by several laboratories.
